Screens deposited in PubChem by National Center for Advancing Translational Sciences (NCATS).
Gal4-VP16 FLuc: inhibits Gal4-VP16 luciferase reporter, ROR gamma counter-screen. Drosophila S2 Gal4-VP16 UAS-luciferase, luminescence, 20 h. Potency, µM (doses to about 53.6 µM), without a hit: at the highest dose activity, negative = inhibition, hits mostly inhibitors. actives 3.5% (n = 310,000);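 further: Gal4-VP16 expression switched on by copper sulfate through the metallothionein promoter; nearly all actives have a fitted effect of over 50% in size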
DT40 TDP1 no CPT: qHTS for Inhibitors of human tyrosyl-DNA phosphodiesterase 1 (TDP1): qHTS in cells in absence of CPT. DT40 Tdp1-/- hTDP1 cells, no CPT, ATP luminescence, 48 h. Potency, µM (highest dose often 46.2 µM), for the others: at the top dose activity change, negative = growth inhibition, most hits filed as inhibitors. actives 15% (n = 420,000); further: nearly all actives have a fitted effect of over 55% in size
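Chicken DT40 Tdp1-/- cells stably complemented with human TDP1 were seeded at 400 cells/well with DMSO in place of 20 nM camptothecin. After compound pinning, cells grew at least 48 hr at 37 °C; viability read by CellTiter-Glo luminescence.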
TDP1 cell CPT: growth inhibition of DT40 Tdp1-/-;hTDP1 cells with camptothecin (screen for TDP1 inhibitors); actives 12% (n = 420,000); Potency, µM (doses to about 46.2 µM), for inactives: at the top dose activity change, negative = growth inhibition, hits mostly inhibitors; chicken DT40 Tdp1-/-;hTDP1 cells + 20 nM CPT, ATP luminescence, 48 h; further: nearly all actives have a fitted effect of over 55% in size
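Chicken DT40 Tdp1-/- cells complemented with human TDP1, 400 cells/well, exposed to compounds plus 20 nM camptothecin for at least 48 h at 37 C; viability read as ATP content by CellTiter-Glo luminescence.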
RORg inh: ROR gamma (mouse) transcription inhibition; Drosophila S2 Gal4-RORgamma UAS-luciferase reporter, 20 h; actives 5.4% (n = 310,000); Potency, µM (top dose mostly 53.6 µM), inactives show at the highest dose activity change, negative = inhibition, most hits filed as inhibitors; P51450; AID 2551; further: nearly all actives have a fitted effect of over 60% in size
Target sequence (P51450 whole entry, looked up, the tested form may be a part): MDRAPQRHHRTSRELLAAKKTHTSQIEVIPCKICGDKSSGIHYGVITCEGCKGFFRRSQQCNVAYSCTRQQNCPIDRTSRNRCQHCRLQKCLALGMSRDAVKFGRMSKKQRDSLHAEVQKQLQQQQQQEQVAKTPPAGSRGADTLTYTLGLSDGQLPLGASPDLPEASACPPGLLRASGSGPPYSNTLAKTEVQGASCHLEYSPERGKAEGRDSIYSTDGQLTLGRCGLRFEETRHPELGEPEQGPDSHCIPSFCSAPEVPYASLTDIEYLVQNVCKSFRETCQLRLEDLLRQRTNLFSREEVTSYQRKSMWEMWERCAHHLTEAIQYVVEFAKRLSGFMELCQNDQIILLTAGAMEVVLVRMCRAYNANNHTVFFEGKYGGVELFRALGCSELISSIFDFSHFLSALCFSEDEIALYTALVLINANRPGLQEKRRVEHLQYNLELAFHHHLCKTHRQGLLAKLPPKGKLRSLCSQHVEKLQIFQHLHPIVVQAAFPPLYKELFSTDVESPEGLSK
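Drosophila S2 cells stably expressing Gal4-DBD/mouse RORγ fusion under metallothionein promoter plus UAS-luciferase; compound 1 h, then 700 uM CuSO4 induction for 20 h at ambient temperature; inhibition read as reduced luminescence.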
TDP1 block: TDP1 (human) enzyme inhibition. Q9NUW8. recombinant TDP1, AlphaScreen DNA substrate cleavage. Potency, µM (doses to about 130 µM), for inactives: top-dose activity change, negative = inhibition, usual class: inhibitors. actives 0.28% (n = 350,000). AID 485290; further: nearly all actives have a fitted effect of over 40% in size
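AlphaScreen read-out: signal falls as enzyme removes the 3' tyrosine-FITC from a 5'-biotinylated DNA oligo (15 nM, 5 min, RT). Enzyme was E. coli-made recombinant Tdp1 at 1 nM, exposed to compound for 15 min beforehand; beads 10 ug/ml, 10 min.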
The depositor's hits bear a star; ? = inconclusive; / = not tested or not shown; ! = repeats disagree; [ ] = remark or other dose. Hits are enriched below; roughly 19% of the tested compounds scored in any of these assays. The call rests on the fitted dose curve; in most records, active means well fitted curve in the direction sought with a large enough effect; inconclusive means small, poorly fitted or top-dose-only effect, or another doubt; inactive means no such curve, though single readings can be large; an effect the other way counts as inactive or inconclusive. On the % scale 0 is the no-effect control and ±100 the full control effect; potency means the concentration at half of the fitted maximal effect.

SMILES	Gal4-VP16 FLuc	DT40 TDP1 no CPT	TDP1 cell CPT	RORg inh	TDP1 block
COc1ccccc1CC(NC(C)=O)C(=O)NC1CCN(c2nnnn2-c2ccccc2)CC1 (configuration not stated)	/	-1.8%	-23.6%	24.0%[0.365 µM]	-3.3%
Cc1ccnc(NC(=O)c2cc3cc(F)ccc3s2)c1	?	-10.4%	-11.5%	3.16µM*	5.3%[0.0935 µM]
Cc1ccc(C(=O)Nc2ccc(S(=O)(=O)N(Cc3ccccc3)c3ccccc3)cc2)cc1	/	23.1µM*	16.4µM*	/	-4.7%
COCCn1c(SCC(=O)NC2CC2)nnc1-c1ccco1	3.7%	0.1%	-4.6%	-12.0%	-2.7%
CCCc1cc(N2CCCC(C(=O)Nc3c(OC)cccc3OC)C2)n2ncnc2n1 (configuration not stated)	-5.2%	-2.2%	-18.3%	2.3%	5.9%
CCOc1ccccc1NC(C)C(=O)NC(=O)NC1CCCCC1 (configuration not stated)	/	-28.0%	18.4µM*	/	5.5%
CCOC(=O)/C(=N/Nc1ccc(OC)cc1)Sc1nnc(CCc2ccccc2)n1-c1ccccc1	?	-9.5%	3.8%	7.08µM*	10.3%
CCN(CC)C(=O)c1cccc(-c2csc(C(C)(O)c3cccc(OC)c3)n2)c1 (configuration not stated)	/	23.1µM*	18.4µM*	/	/
CCn1nnnc1SCCSc1nnnn1CC	-0.3%	-13.5%	1.3%	?	-3.4%
COc1ccc(C2c3[nH]c4ccccc4c3CCN2Cc2ccoc2)c(F)c1 (configuration not stated)	5.5%	16.4µM*	?	11.5%	7.3%
Cc1oc(-c2ccccc2Cl)nc1Cn1c(SCc2cccc(F)c2)nc2cccnc21	/	25.9µM*	23.1µM*	/	6.2%
O=C(NCc1nc2ccccc2[nH]1)C1=C[C@@H](c2csc3ccccc23)C[C@@H](OCc2ccc(CO)cc2)O1	19.5%	20.6µM*	?	-12.4%	6.4%
Nc1ccc(C(=O)N2CCCC2)cc1	3.7%	-4.9%	-0.4%	-37.5%	1.1%
CC1=C(C(=O)N2CCOCC2)CC(CC(=O)NCCN2CCOCC2)C(=O)N1Cc1ccccc1 (configuration not stated)	/	2.6%	5.1%	/	/
COc1ccc(O)c(C(=O)c2coc(=N)c(C(=O)Nc3ccc(SC(F)F)cc3)c2)c1	?	18.4µM*	?	-19.2%	9.2%
Fc1ccc(C(c2ccc(F)cc2)N2CCN(C/C=C\c3ccccc3)CC2)cc1	-14.6%	21.1µM*	23.7µM*	-11.0%	9.5%
COC(=O)[C@@]1(Sc2ccc(C)cc2)CC(=O)N(c2ccccc2)[C@@H]1c1ccccc1	/	18.4µM*	18.4µM*	/	/
O=C(N/N=C\c1ccccn1)C1COc2cc3ccccc3cc2O1 (configuration not stated)	?	?	?	4.47µM*	11.4%
CC(C)(C)N=C1NN=C(c2ccc(S(=O)(=O)N3CCCCC3)cc2)CS1	/	?	16.4µM*	/	-11.4%
CCOc1ccc(Br)cc1C1=NN(C(C)=O)C(c2ccc([N+](=O)[O-])s2)O1 (configuration not stated)	?	8.2µM*	18.4µM*	?	/
COc1ccc(NC(=O)c2nc[nH]c2C(=O)N[C@H](C)c2ccccc2)cc1	7.94µM*	?	?	6.31µM*	11.2%
Cc1ccc(CN2C(=O)N(c3ccccc3)C(=O)C2CC(=O)Nc2ccccc2)cc1 (configuration not stated)	/	?	-21.9%	/	6.4%
C=CCn1c(C(CCCC)CC(O)COCC(C)C)n[nH]c1=S (configuration not stated)	?	?	-12.6%	10µM*	4.7%
COc1ccc2oc(=O)cc(CN3CCN(c4ccc(F)cc4)CC3)c2c1	/	23.1µM*	?	/	4.7%
O=c1c2cc(Cl)ccc2nc(-c2ccccc2)n1O	0.6%	-20.3%	-1.0%	6.31µM*	5.9%
O=C(N1CCCCCC1)N1CCN(S(=O)(=O)c2ccccc2)CC1	-5.8%	-28.3%	-8.4%	3.3%	1.4%
CCc1cnc2c(c1SCC(=O)NCc1ccc(C)cc1)c(=O)n(C)c(=O)n2C	/	?	?	/	-10.4%
CN1CCN(CCCN2c3ccccc3Sc3ccc(Cl)cc32)CC1	?	20.6µM*	4.61µM*!	2.82µM*!	8.4%
